Results as given in PubChem BioAssay (Tox21).
Records with an inconclusive call do not appear. Activity calls are given as the source filed them. Unless noted, calls follow the shape of the dose curve; as a rule, active = well fitted curve in the direction sought with a large enough effect in the repeat runs; inconclusive = weak or mixed curves; inactive = no such curve, though single readings can be large; an effect the other way counts as inactive or inconclusive.

Legend:
[1] = target: Luciferin 4-monooxygenase (Photinus pyralis) (UniProt P08659); test: qHTS assay to identify small molecule inhibitors of firefly luciferase (AID 1224835); also: nearly all actives have a fitted effect of over 25% in size; also: potency is read from the fitted curve at half-maximal effect
Method in brief: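 Biochemical qHTS: compounds run as interplate titrations against purified firefly enzyme, with D-luciferin and ATP each at its KM concentration. Light output recorded by CCD imaging.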

[2] = qHTS assay to identify small molecule agonists of the constitutive androstane receptor (CAR) signaling pathway - cell viability counter screen (AID 1224836); also: nearly all actives have a fitted effect of over 45% in size
Method in brief: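 Using CellTiter-Fluor, viability of HepG2 cells harbouring hCAR and CYP2B6-2.2kb was measured following 23 h incubation with a 15-concentration compound series plus PK11195 (0.75 uM final).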

[3] = qHTS assay to identify small molecule antagonists of the constitutive androstane receptor (CAR) signaling pathway - cell viability counter screen (AID 1224837); also: nearly all actives have a fitted effect of over 45% in size
Method in brief: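 In quantitative HTS format, compounds at 15 concentrations were applied to HepG2 cells double-transfected with hCAR and CYP2B6-2.2kb under 50 nM CITCO stimulation; live-cell protease activity was read after 23 hr via CellTiter-Fluor.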

[4] = target: Nuclear receptor subfamily 1 group I member 3 (Homo sapiens) (UniProt Q14994); test: qHTS assay to identify small molecule antagonists of the constitutive androstane receptor (CAR) signaling pathway (AID 1224838); also: nearly all actives have a fitted effect of over 40% in size
Method in brief: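 CITCO-stimulated (50 nM final) HepG2 cells stably transfected with hCAR and CYP2B6-2.2kb luciferase were exposed to compounds at 15 concentrations for 24 h at 37 C/5% CO2. A luciferase reagent was added and luminescence recorded after 30 min.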

[5] = target: Nuclear receptor subfamily 1 group I member 3 (Homo sapiens) (UniProt Q14994); test: qHTS assay to identify small molecule agonists of the constitutive androstane receptor (CAR) signaling pathway (AID 1224839); also: nearly all actives have a fitted effect of over 15% in size; also: potency is read from the fitted curve at half-maximal effect;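 as to activation: HepG2 cells stably carrying human CAR and a CYP2B6 luciferase reporter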
Method in brief: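 Double-stable HepG2 cells (hCAR, CYP2B6-2.2kb) seeded 4 h before compound addition. Exposure 24 h with 0.75 uM PK11195 final. Luciferase detected by ONE-Glo.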

[6] = target: Thyrotropin receptor (Homo sapiens) (UniProt P16473); test: qHTS assay to identify small molecule agonists of the thyroid stimulating hormone receptor (TSHR) signaling pathway (AID 1224843; calls by dose curve; also: nearly all actives have a fitted effect of over 45% in size)
Method in brief: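 Agonist-mode screen: TSHR HEK293 cells received test chemicals for half an hour at room temperature, then HTRF cAMP detection reagents for one hour prior to fluorescence measurement. Each chemical ran as a 15-concentration series, triplicated.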

[7] = qHTS assay to identify small molecule agonists of the hypoxia (HIF-1) signaling pathway - cell viability counter screen (AID 1224844; calls by dose curve; also: nearly all actives have a fitted effect of over 50% in size)
Method in brief: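 Same wells as the HIF-1 reporter screen; ME-180 cells carrying HRE-bla, 17 hr treatment at 37C; CellTiter-Glo luminescence read after 30 min at room temperature.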

[8] = qHTS assay to identify small molecule agonists of H2AX (AID 1224845; active = well fitted activation curve with a large enough effect in the signal ratio in the repeat runs, not every such curve was filed as active; the % refers to the signal ratio)
Method in brief: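 Wild-type CHO-K1 cells, plated overnight, exposed 3hr at 37C to 15 concentrations (0.76% DMSO final). Lysed, then HTRF anti-pH2AX (S139) cryptate and anti-H2AX-d2 antibodies, 24 hr room temperature; 665/620 nm emission read.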

[9] = qHTS assay to identify small molecule agonists of the hypoxia (HIF-1) signaling pathway (AID 1224846; active = well fitted activation curve with a large enough effect in the signal ratio in the repeat runs, not every such curve was filed as active; the % refers to the signal ratio)
Method in brief: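 In ME-180 cells bearing an HRE-bla construct, 17 h treatment with DMSO-dissolved compounds at 37C was followed by CCF4-AM loading to quantify reporter induction.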

[10] = qHTS assay to identify small molecule agonists of H2AX - cell viability counter screen (AID 1224847; calls by dose curve; also: top concentration of the series differs between compounds; nearly all actives have a fitted effect of over 30% in size)
Method in brief: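 Quantitative HTS viability measurement: CHO-K1 wild-type cells in serum (10% FBS) medium, short 3 hr drug exposure at 37C with 0.76% DMSO, CellTiter-Glo luminescent detection.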

[11] = qHTS RealTime-Glo MT Cell Viability Assay in HepG2 cells - 24 hour (AID 1224867); also: nearly all actives have a fitted effect of over 50% in size
Method in brief: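 Viability was tracked continuously by NanoLuc luminescence from prosubstrate reduced by living HepG2 cells, at successive time points over 40 h of compound exposure. Cells with reagent were preincubated 5 h at 37 °C before compound addition.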

[12] = A CellTox Green Cytotoxicity Assay to monitor cytotoxicity in HEK293 cells - 0 hour (AID 1224869); also: nearly all actives have a fitted effect of over 50% in size
Method in brief: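 Homogeneous no-lysis format: HEK293 cell suspension mixed with CellTox Green reagent, seeded, incubated 5 h at 37 C/5% CO2, then dosed by pintool with compound in DMSO.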

[13] = qHTS RealTime-Glo MT Cell Viability Assay in HepG2 cells - 40 hour (AID 1224870); also: nearly all actives have a fitted effect of over 50% in size
Method in brief: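 HepG2 cells (600/well) mixed with RealTime-Glo MT reagent, settled 5 h at 37 C/5% CO2 before compound addition. Nonlytic NanoLuc luminescence from viable-cell prosubstrate reduction read repeatedly during 40 h treatment at 37 C.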

[14] = qHTS assay to identify small molecule agonists of the estrogen related receptor signaling pathway with the pleiotropic PPARgamma coactivator (PGC) from Tox21 10K library (AID 1224842); also: nearly all actives have a fitted effect of over 15% in size
Method in brief: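 PGC/ERR reporter cell line, 2,000 cells per well, incubated 6 h at 37 C before 23 nL compound in DMSO was added. After 18 h at 37 C, One-Glo luminescence read following 30 min at room temperature.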

[15] = qHTS assay to identify small molecule agonists of the estrogen related receptor (ERR) signaling pathway from Tox21 library (AID 1224849; calls by dose curve; also: nearly all actives have a fitted effect of over 15% in size); conditions: ERR reporter cell line, ONE-Glo luciferase, 18 h; at 92.4 µM (top of the series) unless noted
Method in brief: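 Reporter cells (ERR, NTP source) treated with Tox21 10K compounds 18 h, 37 C. Readout: ONE-Glo luminescence, 30 min RT.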

[16] = qHTS RealTime-Glo MT Cell Viability Assay in HEK293 cells - 32 hour (AID 1224868)
Method in brief: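 Viability tracked continuously by luminescence as live cells reduce a prosubstrate for NanoLuc; HEK293 cells preincubated 5 h, compound-treated at 37 C, and read at 0, 8, 16, 24, 32 and 40 h.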

[17] = qHTS assay to identify small molecule antagonists of the estrogen related receptor signaling pathway with the pleiotropic PPARgamma coactivator (PGC) from Tox21 10K library (AID 1224841; call rule not given here)
Method in brief: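 In the PGC/ERR line, DMSO solutions of test chemicals are pin-delivered to 2,000 cells/well six hours after dispensing. Following eighteen hours' incubation, One-Glo reagent is added and luminescence recorded.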

[18] = qHTS assay to identify small molecule antagonists of the estrogen related receptor (ERR) signaling pathway from Tox21 library (AID 1224848); also: nearly all actives have a fitted effect of over 50% in size; also: potency is read from the fitted curve at half-maximal effect
Method in brief: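 Quantitative high-throughput format: ERR reporter cells (2,000/well) pre-incubated 6 h, treated 18 h at 37 C with compounds in DMSO alongside positive and negative controls, then read by ONE-Glo luminescence.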

[19] = qHTS assay to identify small molecule antagonists of the estrogen related receptor signaling pathway with the pleiotropic PPARgamma coactivator (PGC) from Tox21 10K library - cell viability counter screen (AID 1224840; active = well fitted cell-killing curve with a large enough effect in the repeat runs, not every such curve was filed as active; also: nearly all actives have a fitted effect of over 40% in size)
Method in brief: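 Viability counter screen, PGC/ERR cells: 17.5 h compound exposure at 37 C, CellTiter-Fluor fluorescence endpoint.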
% is scaled to controls: 0 for no effect and ±100 for the full control effect.

Sequence of Luciferin 4-monooxygenase (Photinus pyralis) (P08659 whole entry, looked up): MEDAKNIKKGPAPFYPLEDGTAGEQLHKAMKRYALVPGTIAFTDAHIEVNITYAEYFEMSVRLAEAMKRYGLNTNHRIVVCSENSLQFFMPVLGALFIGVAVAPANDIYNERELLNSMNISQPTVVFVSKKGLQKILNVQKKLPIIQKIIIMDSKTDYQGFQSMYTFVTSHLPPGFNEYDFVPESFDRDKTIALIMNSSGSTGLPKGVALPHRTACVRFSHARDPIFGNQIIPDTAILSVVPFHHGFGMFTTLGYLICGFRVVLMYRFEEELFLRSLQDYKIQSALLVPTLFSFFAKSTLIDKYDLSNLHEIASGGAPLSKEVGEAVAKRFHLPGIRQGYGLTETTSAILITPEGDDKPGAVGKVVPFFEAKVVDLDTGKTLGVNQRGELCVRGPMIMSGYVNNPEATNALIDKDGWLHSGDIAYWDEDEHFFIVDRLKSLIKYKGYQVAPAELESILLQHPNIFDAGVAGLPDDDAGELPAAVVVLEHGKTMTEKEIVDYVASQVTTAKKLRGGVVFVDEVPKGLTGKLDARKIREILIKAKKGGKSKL
Sequence of Thyrotropin receptor (Homo sapiens) (P16473 whole entry, looked up): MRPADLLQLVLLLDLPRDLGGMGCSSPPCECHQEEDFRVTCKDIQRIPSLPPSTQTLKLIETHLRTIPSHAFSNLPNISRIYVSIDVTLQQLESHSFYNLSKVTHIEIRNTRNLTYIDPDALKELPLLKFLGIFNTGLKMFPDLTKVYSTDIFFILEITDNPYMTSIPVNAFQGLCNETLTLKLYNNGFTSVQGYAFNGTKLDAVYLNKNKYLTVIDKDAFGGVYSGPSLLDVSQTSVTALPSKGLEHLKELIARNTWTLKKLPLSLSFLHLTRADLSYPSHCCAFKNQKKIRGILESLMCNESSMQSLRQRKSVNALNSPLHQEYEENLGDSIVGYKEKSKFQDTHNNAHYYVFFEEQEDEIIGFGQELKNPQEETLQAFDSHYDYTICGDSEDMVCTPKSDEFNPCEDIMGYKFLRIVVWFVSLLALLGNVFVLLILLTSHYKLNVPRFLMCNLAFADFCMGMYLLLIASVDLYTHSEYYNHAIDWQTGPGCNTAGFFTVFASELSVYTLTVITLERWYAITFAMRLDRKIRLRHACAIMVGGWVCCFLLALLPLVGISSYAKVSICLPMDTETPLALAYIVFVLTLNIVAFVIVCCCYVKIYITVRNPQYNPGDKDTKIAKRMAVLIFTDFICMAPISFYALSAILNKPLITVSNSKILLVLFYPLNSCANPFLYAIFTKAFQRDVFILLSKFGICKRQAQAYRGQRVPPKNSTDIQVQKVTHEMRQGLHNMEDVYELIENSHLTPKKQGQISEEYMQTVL
Sequence of Nuclear receptor subfamily 1 group I member 3 (Homo sapiens) (Q14994 whole entry, looked up): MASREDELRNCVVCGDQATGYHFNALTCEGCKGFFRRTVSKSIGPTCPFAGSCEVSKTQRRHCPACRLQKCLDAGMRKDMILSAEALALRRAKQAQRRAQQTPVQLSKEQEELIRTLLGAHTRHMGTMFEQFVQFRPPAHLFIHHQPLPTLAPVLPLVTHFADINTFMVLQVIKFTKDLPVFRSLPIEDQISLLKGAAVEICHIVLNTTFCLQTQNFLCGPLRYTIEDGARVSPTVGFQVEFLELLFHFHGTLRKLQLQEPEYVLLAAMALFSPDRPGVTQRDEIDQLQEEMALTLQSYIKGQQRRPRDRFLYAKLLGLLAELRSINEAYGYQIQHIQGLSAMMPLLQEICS

NC(=O)N(O)[C@@H]1COc2cc(OCc3ccccc3)ccc21
inactive: Potency [2] | Potency [3] | Potency [4] | Potency [6] | Potency [7] | Potency [8] | outcome [9] | Potency [10] | Potency [11] | Potency [12] | Potency [13]
active: Potency [1] 1120 nM | Potency [5] 193 nM

O=S(=O)(c1ccccc1)c1ccc(Cl)cc1
inactive: Potency [1] | Potency [2] | Potency [3] | Potency [4] | Potency [14] | Potency [6] | Potency [7] | outcome [9] | Potency [10] | activity change, positive = activation [15] -31.4% | Potency [11] | Potency [16] | Potency [13]

N#C[C@@H]1C[C@@H]2C[C@@H]2N1C(=O)[C@@H](N)C12CC3CC(CC(O)(C3)C1)C2
inactive: Potency [1] | Potency [2] | Potency [3] | Potency [4] | Potency [5] | Potency [17] | Potency [14] | Potency [6] | Potency [7] | Potency [8] | outcome [9] | Potency [10] | Potency [18] | activity change, positive = activation [15] 0.254% [at 42.5 µM] | Potency [11] | Potency [16] | Potency [12] | Potency [13]

COc1ccc([C@@H]2Sc3ccccc3NC(=O)[C@@H]2O)cc1
inactive: Potency [1] | Potency [2] | Potency [3] | Potency [5] | Potency [14] | Potency [6] | Potency [7] | Potency [8] | outcome [9] | Potency [10] | activity change, positive = activation [15] -18.7% [at 42.5 µM] | Potency [11] | Potency [12] | Potency [13]

CN(C)CCOC1=Cc2ccccc2Sc2ccc(Cl)cc21
inactive: Potency [1] | Potency [2] | Potency [3] | Potency [5] | Potency [17] | Potency [14] | Potency [6] | outcome [9] | Potency [10] | activity change, positive = activation [15] -11.9% [at 42.5 µM] | Potency [16]

CN1CCN(c2c(F)cc3c(=O)c(C(=O)O)cn4c3c2OCN4C)CC1
inactive: activity change, negative = inhibition [1] 2.58% [at 23.6 µM] | viability change, negative = cytotoxic [2] 0.256% [at 19 µM] | activity change, negative = cytotoxicity [3] -2.88% [at 19 µM] | activity, negative = inhibition [4] 0.0919% [at 19 µM] | activation [5] -1.52% [at 19 µM] | viability change, negative = cytotoxic [19] 9.28% [at 19 µM] | activation [6] -2.64% [at 19 µM] | activity change, negative = cytotoxicity [7] 3.62% [at 15.8 µM] | activation (H2AX phosphorylation) [8] -2.48% [at 31.6 µM] | activation [9] -0.337% [at 15.8 µM] | activity change, negative = cytotoxicity [10] 0.372% [at 31.6 µM] | activity change, negative = cytotoxicity [11] 3.52% [at 15.8 µM] | activity change, negative = cytotoxic [16] 1.18% [at 15.8 µM] | activity change, negative = cytotoxic [13] -3.22% [at 15.8 µM]

COC(=O)c1cc(Cl)ccc1NS(=O)(=O)C(F)(F)F
inactive: Potency [1] | Potency [2] | Potency [3] | Potency [4] | Potency [5] | Potency [19] | Potency [17] | Potency [14] | Potency [6] | Potency [7] | outcome [9] | Potency [10] | Potency [18] | activity change, positive = activation [15] 6.47% [at 42.5 µM] | Potency [11] | Potency [16] | Potency [12] | Potency [13]

Cc1ccc(S(=O)(=O)NC2CCCCC2)cc1
active: Potency [18] 27100 nM
inactive: Potency [1] | Potency [2] | Potency [3] | Potency [5] | Potency [19] | Potency [14] | Potency [6] | Potency [7] | Potency [8] | outcome [9] | activity change, positive = activation [15] -34.7% | Potency [11] | Potency [12] | Potency [13]
